# Reference: PubChem BioAssay AID504523 (Broad Institute, 2011)
# About 490 (0.14%) of roughly 340,000 compounds were called active. Rule as the data show it: active = inhibition above about 12%; inconclusive = no clear call, values can overlap the other calls; inactive = below about 7.3%. For the sample, actives were picked, then their nearest neighbours and some compounds at random.
# Target: Kelch-like ECH-associated protein 1 (Homo sapiens) (UniProt Q14145)
# Assay: disruptors of Keap1 binding to Nrf2 – biochemical, fluorescence polarization, single point, primary screen (AID 504523);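 also: human Keap1 Kelch domain with fluorescein labeled Nrf2 9mer peptide probe; 0% = neutral control wells and 100% = peptide positive control; higher means more block of Keap1 binding to Nrf2 peptide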
# Conditions: Keap1 Kelch-Nrf2 peptide fluorescence polarization, 1536-well; at 9.4 µM; hits give high values
# Kelch-like ECH-associated protein 1 (Homo sapiens), sequence (Q14145 whole entry, looked up, the tested form may be a part): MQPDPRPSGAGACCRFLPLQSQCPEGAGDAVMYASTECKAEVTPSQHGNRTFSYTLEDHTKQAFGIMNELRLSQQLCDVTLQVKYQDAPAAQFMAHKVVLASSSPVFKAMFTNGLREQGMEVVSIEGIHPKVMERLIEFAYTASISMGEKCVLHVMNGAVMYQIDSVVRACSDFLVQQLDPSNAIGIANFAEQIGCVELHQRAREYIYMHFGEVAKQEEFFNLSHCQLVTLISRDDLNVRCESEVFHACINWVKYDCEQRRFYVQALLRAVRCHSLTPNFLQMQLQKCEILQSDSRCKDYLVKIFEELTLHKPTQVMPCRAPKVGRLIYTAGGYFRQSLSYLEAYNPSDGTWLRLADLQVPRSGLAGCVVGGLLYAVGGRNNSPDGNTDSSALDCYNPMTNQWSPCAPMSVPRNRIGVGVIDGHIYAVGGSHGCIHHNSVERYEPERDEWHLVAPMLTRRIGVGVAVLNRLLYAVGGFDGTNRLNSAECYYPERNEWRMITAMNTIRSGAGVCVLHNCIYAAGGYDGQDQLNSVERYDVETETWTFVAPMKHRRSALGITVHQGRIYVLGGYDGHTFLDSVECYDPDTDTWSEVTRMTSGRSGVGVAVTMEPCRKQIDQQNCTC
row,SMILES,inhibition
1,CC(=O)Oc1ccc(C(C)=O)c2c1OCCO2,-3% (inactive)
2,COC(=O)c1ccc(NC(=S)Nc2cccc(C)n2)cc1,1.2% (inactive)
3,CC1Cc2cc(/C(O)=C3\C(=O)C(=O)N(Cc4cccnc4)C3c3ccccc3F)ccc2O1 (stereo unspecified),-1.04% (inactive)
4,O=C(Nc1ccccn1)C1CCN(S(=O)(=O)c2ccc3c(c2)OCCO3)CC1,24.3% (active)
5,CC(=O)c1cc(C#N)c(SCC(=O)Nc2nccs2)nc1C,-4.52% (inactive)
6,Cc1ccc2c(c1)N(CC(=O)N1CCC(C)CC1)C(=O)c1cccnc1O2,-0.762% (inactive)
7,COC(=O)c1ccc(-c2noc(CN(Cc3ccccn3)CC3CCCO3)n2)cc1 (stereo unspecified),-1.93% (inactive)
8,CC(=O)NS(=O)(=O)c1ccc2c(c1)Cc1cc(S(=O)(=O)NC(C)=O)ccc1-2,-4.15% (inactive)
9,COc1ccc(NS(=O)(=O)c2cc(NC(=O)CC(=O)c3ccc([N+](=O)[O-])cc3)ccc2C)cc1,-4.68% (inactive)
10,CC(C)=N/N=C1/NC(=O)C(Cc2ccccc2)S1 (stereo unspecified),-5.03% (inactive)
11,O=C(/C=C/c1cc2c(cc1Br)OCO2)NCc1ccc(Cl)cc1,-0.718% (inactive)
12,COc1ccc(S(=O)(=O)Nc2ccccc2C(=O)N2CCCC2)cc1C,-0.35% (inactive)
13,COc1ccccc1C(=O)NCCn1cc(SCC(=O)NCc2ccco2)c2ccccc21,-4.2% (inactive)
14,COc1ccc(N2C(=O)C(O)C2c2ccc(C)cc2)cc1 (stereo unspecified),-3.41% (inactive)
15,CCOCCc1c(O)nc(SCC(=O)NCc2ccco2)[nH]c1=O,-1.62% (inactive)
16,O=C(C1=C(O)C(=O)N(CCOCCO)C1c1ccccn1)c1cccs1 (stereo unspecified),5.97% (inactive)
17,O=C(CSc1n[nH]c(-c2cccs2)n1)N1CCCCC1,-2.81% (inactive)
18,Cc1ccccc1CNC(=O)CCC(=O)N1Cc2ccccc2Oc2ncccc21,0.575% (inactive)
19,CCCc1nc(-c2cc3cc(C)ccc3[nH]c2=O)no1,0.406% (inactive)
20,CC(C)(C)OC(=O)C[C@@H]1C/C=C\C[C@@H](CC(=O)N[C@@H](CO)Cc2ccccc2)C(=O)N2CCC[C@H]2COC1=O,5.12% (inactive)
21,COc1ccc(C(C(=O)NC(C)(C)C)N(Cc2ccc(F)cc2)C(=O)CCC(=O)Nc2cc(C)on2)cc1 (stereo unspecified),6.66% (inactive)
22,Cc1nnc(SC(C)C(=O)Nc2ccc(S(=O)(=O)NC3CCCCC3)cc2)s1 (stereo unspecified),-0.0585% (inactive)
23,O=C(Nc1ccccn1)C1CCN(S(=O)(=O)c2ccccc2)CC1,-4.55% (inactive)

row,SMILES,inhibition
1,CCCCN(C(=O)C(CCSC)N1C(=O)c2ccccc2C1=O)c1c(N)n(CCC)c(=O)[nH]c1=O (stereo unspecified),-8.81% (inactive)
2,Cc1ccc(Nc2nc(CSc3nnc(-c4ccncc4)n3-c3ccccc3C)cs2)cc1,-6.12% (inactive)
3,Cc1ccc(S(=O)(=O)N2[C@@H](c3cccc4ccccc34)C(C(=O)O)=C[C@H]2C(C)(C)C)cc1,6.06% (inactive)
4,COc1cc(OC)c(S(=O)(=O)Nc2ccccc2C(=O)O)cc1S(=O)(=O)Nc1ccccc1C(=O)O,15.6% (active)
5,COc1ccc(C2c3ccc(O)cc3Oc3ncn(CCCO)c(=N)c32)cc1OC (stereo unspecified),28.8% (active)
6,O=C1Nc2ccc([N+](=O)[O-])cc2C1=Nc1cccc(CO)c1,2.07% (inactive)
7,O=S1(=O)CC/C(=N\Nc2ccc(F)cc2)c2ccsc21,3.88% (inactive)
8,CN1C(=O)c2cccc3c(N)ccc(c23)C1=O,16.4% (active)
9,COc1ccc(CCNCC(O)Cn2ccc3ccccc32)cc1OC (stereo unspecified),-7.66% (inactive)
10,Cc1nn(C)c(C)c1Sc1ccccc1N,-2.63% (inactive)
11,CCN(CC)CCCC(C)n1c2nc(=O)[nH]c(=O)c-2nc2cc(Cl)ccc21 (stereo unspecified),152% (active)
12,CCOc1ccc(S(=O)(=O)N2CCC(C(=O)OCc3ccc(OC)cc3)CC2)cc1,-2.62% (inactive)
13,O=S(=O)(c1cccs1)N1CCN(CCOc2ccccc2)CC1,-5.25% (inactive)
14,Cc1cc(=O)oc(C)c1C(=O)NC1CC(C)(C)NC(C)(C)C1,-0.963% (inactive)
15,COc1cc(NS(=O)(=O)c2ccc(NC(=O)CN3C(=O)c4ccccc4C3=O)cc2)ncn1,-2.44% (inactive)
16,O=C1CC(Cc2ccc(Cl)cc2)C(=O)N1c1cc(Cl)ccn1 (stereo unspecified),40.7% (active)
17,CC[C@H]1OC(=O)[C@H](C)[C@@H](O[C@H]2C[C@@](C)(OC)[C@@H](O)[C@H](C)O2)[C@H](C)[C@@H](O[C@@H]2O[C@H](C)C[C@H](N(C)C)[C@H]2O)[C@](C)(O)C[C@@H](C)[C@@H]2N[C@@H](COCCOC)O[C@H]([C@H]2C)[C@]1(C)O,1.21% (inactive)
18,O=C(c1c(F)cccc1Cl)N1CCN(S(=O)(=O)c2ccc3c(c2)OCCCO3)CC1,-0.841% (inactive)
19,CN(C)c1ccc(C(=S)N2CCN(C(=S)Nc3ccc(Cl)cc3)CC2)cc1,1.08% (inactive)
20,COc1ccc(NC(=O)CN(C)C(=O)c2n[nH]c3ccccc23)cc1,0.904% (inactive)
21,CC(C)C(NS(=O)(=O)c1cccs1)C(=O)Nc1nc(C(C)(C)C)cs1 (stereo unspecified),1.11% (inactive)
22,Cc1ccnc(NC(=O)C2CCN(S(=O)(=O)c3c(C)c(C)cc(C)c3C)CC2)c1,-1.09% (inactive)
23,Cc1cc(C)n(-c2nnc(N3CCN(c4ccccc4)CC3)nn2)n1,-3.51% (inactive)

row,SMILES,inhibition
1,O=C1CC(C(F)(F)C(F)(F)C(F)(F)C(F)(F)F)=Nc2ccccc2N1,-1.59% (inactive)
2,CSCCC(NC(=O)COc1ccccc1)C(=O)N1CCN(c2cccc(C(F)(F)F)c2)CC1 (stereo unspecified),1.75% (inactive)
3,NC(=O)c1ccccc1N=Cc1ccc2ccccc2c1,-5.11% (inactive)
4,CCCc1nnc(NC(=O)CCC(=O)NC2CC2)s1,-3.82% (inactive)
5,COc1ccc(Cl)cc1NC(=O)CN(C)C(=O)c1ccc2n[nH]nc2c1,0.863% (inactive)
6,COCCOC(=O)c1sc(=S)n(CCOC)c1N,-0.978% (inactive)
7,Cc1cccc2cc3c(N)c(C(=O)N4CCCc5ccccc54)sc3nc12,-5.05% (inactive)
8,O=C(NC(=O)N1CCSCC1)c1c(Cl)cccc1Cl,-0.262% (inactive)
9,N#Cc1cccc(CSc2ncnc(N)n2)c1,-4.01% (inactive)
10,CCSc1nc(C)c(CCOc2cccc(C)c2)c(=O)[nH]1,1.88% (inactive)
11,COc1ccc(CCn2c(NN=C3CCCC3)nc3c2c(=O)[nH]c(=O)n3C)cc1,1.25% (inactive)
12,CCOC(=O)c1nn(-c2cccc(C)c2)cc1C(=O)c1ccccc1,3.24% (inactive)
13,COc1ccc(CCNC(=O)COC(=O)Cc2cccc(F)c2)cc1,-1.56% (inactive)
14,COc1cccc(CC(=O)N2CCCC(CCC(=O)N3CCN(c4ccccn4)CC3)C2)c1 (stereo unspecified),2.29% (inactive)
15,CCCC1OC23CCCCC2C(C#N)(C#N)C1(C#N)C(=N)O3 (stereo unspecified),20.6% (active)
16,CCOc1cc(C2C(C(=O)OC(C)C)=C(C)NC3=C2C(=O)CCC3)cc([N+](=O)[O-])c1O (stereo unspecified),-4.98% (inactive)
17,O=S(=O)(Nc1ccccc1)c1ccc(NS(=O)(=O)c2cccs2)cc1,-1.45% (inactive)
18,CCCc1cc(-c2n[nH]c(=S)n2Cc2ccccc2)cs1,-5.54% (inactive)
19,Oc1ccc2ccc3cccc[n+]3c2c1,128% (active)
20,CCN(CC)CCN1C(=O)C2C(C(=O)Nc3ccc(Br)cc3)C3C=CC2(O3)C1C(=O)NC1CCCCC1 (stereo unspecified),-0.939% (inactive)
21,O=C1c2ccccc2S(=O)(=O)c2cc(N3CCN(c4ccccn4)CC3)ccc21,3.87% (inactive)
22,O=C1C(=O)N(CCN2CCOCC2)C(c2ccccn2)/C1=C(/O)c1ccc(Cl)cc1 (stereo unspecified),-6.66% (inactive)
23,Cc1cc(C(=O)NCCc2ccc(Cl)cc2)n(-c2ccccc2)n1,-8.41% (inactive)

row,SMILES,inhibition
1,Cc1nc2ccccc2n1C(=O)N1CCOCC1,-5.92% (inactive)
2,Cc1c(C(=O)NC(=S)NCc2cccnc2)oc2ccccc12,-0.251% (inactive)
3,O=C(Nc1cccc(S(=O)(=O)N2CCOCC2)c1)C12CC3CC(CC(C3)C1)C2,1.77% (inactive)
4,COc1ccc(C2NC(=O)C(=O)/C2=C(\O)c2ccc(Cl)cc2)cc1OC (stereo unspecified),-0.168% (inactive)
5,COc1ccc(C2C(C#N)=C(N)Oc3cc(N)ccc32)cc1OC (stereo unspecified),-3.33% (inactive)
6,CCOc1cc(CNCc2ccccn2)ccc1OCC(=O)NC(C)(C)C,-3.19% (inactive)
7,O=C(Nc1cccc2c1N(C(=O)c1ccco1)CCC2)c1ccco1,0.867% (inactive)
8,CC(C)(C)N(Cc1ccccc1)C(=O)COC(=O)CCc1c[nH]c2ccccc12,-5.52% (inactive)
9,O=C(NCCOCc1ccc(Cl)cc1)c1ncn[nH]1,18.3% (active)
10,CC1(C)Cc2ccccc2-c2nnc(-c3cccc(O)c3)n21,-0.455% (inactive)
11,COc1cc(NC(=O)c2ccccc2NS(=O)(=O)c2ccc(Cl)s2)cc(OC)c1,-7.91% (inactive)
12,C=CCOC(=O)N1CCC2CC1c1cc(-c3ccc(OC)cc3)ccc12 (stereo unspecified),-0.448% (inactive)
13,CCN1CC=C2C(C#N)=C(N)C(C#N)(C#N)[C@H](c3ccoc3)[C@H]2C1,26.5% (active)
14,O=C(NCCS(=O)(=O)NCc1ccc(Cl)cc1)c1ccccc1,-4.29% (inactive)
15,COc1ccc(Nc2nc(-c3cccnc3)nc3ccccc23)cn1,20.8% (active)
16,O=C1CC(Cc2ccccc2)C(=O)N1c1ccc(Cl)cn1 (stereo unspecified),-0.813% (inactive)
17,Cc1ccc(-n2c(CNc3ccc(F)cc3)nnc2SCC(=O)N2CCOCC2)cc1,-5.07% (inactive)
18,O=C(CNCc1ccco1)Nc1cc(S(=O)(=O)N2CCOCC2)ccc1N1CCCC1,-2.82% (inactive)
19,c1ccc2c(c1)OCCOCCOCCO2,1.51% (inactive)
20,CC(C)(C)Nc1nc(-c2ccccn2)nc2ccccc12,-3.56% (inactive)
21,CCCN(CC(=O)Nc1ccccc1OC)C(=O)CCC(=O)c1ccc(F)cc1,-3.76% (inactive)
22,COc1ccc(OC)c(S(=O)(=O)Nc2ccccc2F)c1,-3.36% (inactive)
